Our source for the growth values is PubChem BioAssay (NCI).

Some test systems named below: NCI-H23 lung; NCI-H226 lung; NCI-H322M lung; HOP-62 NSCLC; NCI-H460 lung; HOP-92 NSCLC; NCI-H522 lung; A549/ATCC NSCLC; 786-0 renal; COLO 205 colon; DU-145 prostate; K-562 leukemia; MALME-3M melanoma; MDA-MB-231 breast; RXF 393 renal; SF-268 CNS; SF-295 CNS; SF-539 CNS; UACC-257 melanoma; M14 melanoma.
What all share (experiment): NCI-60 one-dose screen, 48 h (100 = growth as untreated, 0 = no growth, -100 = all killed)
Common to all, as to conditions: 10 µM unless noted

Molecules are shown by their SMILES. About 83,000 compounds went through this panel and 20% of them were active in at least one assay; those are over-represented in the sample as a whole.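 The endpoint reported here, percent growth, reads 100 for growth as untreated, 0 for no net growth and -100 for all cells dead.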 Unmarked numbers belong to inactive results. The source made the active and inactive calls. How the source made its calls: active means growth percent below 10; inactive means the rest.

With `CC[C@H](C)[C@H](NC(=O)C12C3C4C1C1C2C3C41NC(C)=O)C(=O)N(C)[C@H](C[C@@H](OC(C)=O)c1nc(C(=O)N[C@@H](Cc2ccccc2)C[C@H](C)C(=O)OC)cs1)C(C)C` (stereo not given in full), the growth is 25.1% in the assay on NCI-H23 lung; 31.7% in the assay with NCI-H226 lung; 51.5% in the assay with NCI-H322M lung; 22.4% with HOP-62 NSCLC; 3.63% (active) with NCI-H460 lung; 30.2% with HOP-92 NSCLC. The growth in the assay on NCI-H522 lung is 6.65% (active); in the assay with A549/ATCC NSCLC, 27.7%; in the assay with 786-0 renal it was 12%; in the assay on COLO 205 colon it was -26.1% (active); in the assay on DU-145 prostate it was 1.99% (active); in the assay on K-562 leukemia, 8.82% (active). The growth in the assay with MALME-3M melanoma is 58.6%; with MDA-MB-231 breast, 22.1%; in the assay with RXF 393 renal, 41.9%; in the assay with SF-268 CNS, 27.5%; with SF-295 CNS, 13%; in the assay on SF-539 CNS, 5.34% (active). Besides, the growth in the assay on UACC-257 melanoma is 44.2%; in the assay with M14 melanoma, 1.02% (active).
For the compound `CC[C@H](C)[C@H](NC(=O)C12CC(NC(C)=O)(C1)C2)C(=O)N(C)[C@H](C[C@@H](OC(C)=O)c1nc(C(=O)N[C@@H](Cc2ccccc2)C[C@H](C)C(=O)OC)cs1)C(C)C`, the growth is 30.9% in the assay on NCI-H23 lung; 19.9% with NCI-H226 lung; 51.3% in the assay on NCI-H322M lung; 20.3% in the assay on HOP-62 NSCLC; 3.12% (active) in the assay with NCI-H460 lung; 19.9% in the assay on HOP-92 NSCLC. Also, the growth in the assay with NCI-H522 lung was 1.64% (active); with A549/ATCC NSCLC, 22.6%; in the assay on 786-0 renal, 16%; with COLO 205 colon, -31.5% (active); in the assay on DU-145 prostate, 0.412% (active); with K-562 leukemia, 11.5%. Also, the growth with MALME-3M melanoma is 51.8%; in the assay on MDA-MB-231 breast it was 28.5%; in the assay on RXF 393 renal it was 43.9%; in the assay with SF-268 CNS it was 27.2%; with SF-295 CNS, 18.7%; with SF-539 CNS, 1.61% (active). Besides, the growth was 49.6% in the assay with UACC-257 melanoma and 2.48% (active) in the assay on M14 melanoma.
In the case of `N/C(=N\N=C\c1ccc(-c2ccccc2)cc1)N[N+](=O)[O-]`, the growth with NCI-H23 lung was 41%; in the assay with NCI-H226 lung, 73.6%; in the assay with NCI-H322M lung, 52.7%; in the assay with HOP-62 NSCLC it was 38.2%; in the assay on NCI-H460 lung, 16.4%; in the assay with HOP-92 NSCLC it was 51.6%. Besides, the growth in the assay on NCI-H522 lung was 18.2%; in the assay on A549/ATCC NSCLC it was 38.4%; with 786-0 renal, 40.6%; in the assay on COLO 205 colon, 24.9%; in the assay on DU-145 prostate it was 33.4%; in the assay on K-562 leukemia, 14.9%. Further, the growth in the assay with MALME-3M melanoma was 43.7%; with MDA-MB-231 breast, 66.5%; in the assay on RXF 393 renal, -4.68% (active); in the assay on SF-268 CNS, 49.1%; with SF-295 CNS it was 7.55% (active); in the assay with SF-539 CNS, 9.43% (active). The growth was 65.3% in the assay on UACC-257 melanoma and 25.8% in the assay on M14 melanoma.
In the case of `COP(=O)(OC)C(O)c1ccc(Cl)cc1` (stereo not given), the growth is 98.8% with NCI-H23 lung; 102% in the assay with NCI-H226 lung; 84.2% with NCI-H322M lung; 104% in the assay with HOP-62 NSCLC; 103% in the assay on NCI-H460 lung; 98.1% with HOP-92 NSCLC. For the same compound, the growth is 89.1% in the assay with NCI-H522 lung; 98.3% in the assay with A549/ATCC NSCLC; 101% with 786-0 renal; 102% with COLO 205 colon; 97.9% with DU-145 prostate; 117% in the assay with K-562 leukemia. The growth in the assay with MALME-3M melanoma was 101%; with MDA-MB-231 breast it was 123%; in the assay on RXF 393 renal it was 108%; with SF-268 CNS, 94.6%; in the assay on SF-295 CNS, 100%; in the assay with SF-539 CNS, 103%. For the same compound, the growth is 99.7% in the assay with UACC-257 melanoma and 96.4% in the assay with M14 melanoma.
With `C/C(=C\c1ccn(-c2ccccc2N)n1)[C@@H]1C[C@@H]2O[C@]2(C)CCC[C@H](C)[C@H](O)[C@@H](C)C(=O)C(C)(C)[C@@H](O)CC(=O)O1`, the growth is 20.4% in the assay on NCI-H23 lung; 33.8% with NCI-H226 lung; 16.6% with NCI-H322M lung; 41.7% in the assay with HOP-62 NSCLC; 14.9% in the assay on NCI-H460 lung; 77.4% in the assay on HOP-92 NSCLC. The growth in the assay with NCI-H522 lung is 11.7%; in the assay on A549/ATCC NSCLC it was 24.8%; with 786-0 renal, 17.8%; in the assay with COLO 205 colon it was -4.12% (active); in the assay with DU-145 prostate it was -17.8% (active); with K-562 leukemia it was 14.6%. Further, the growth with MALME-3M melanoma was 41.7%; in the assay with MDA-MB-231 breast, 21.9%; in the assay on RXF 393 renal it was -3.76% (active); in the assay on SF-268 CNS it was 30.3%; in the assay with SF-295 CNS, 13.8%; in the assay on SF-539 CNS, -12% (active). For the same compound, the growth in the assay on UACC-257 melanoma is 62.3%; with M14 melanoma, 2.49% (active).
For `CC1=C(CNO)C2=C(C)C3(CC3)[C@@](C)(O)C(=O)C2=C1`, the growth with NCI-H23 lung is -24.8% (active); in the assay on NCI-H226 lung, 25.3%; in the assay with NCI-H322M lung it was -15.8% (active); with HOP-62 NSCLC, 1.62% (active); in the assay with NCI-H460 lung, -0.969% (active); with HOP-92 NSCLC, -19.6% (active). Further, the growth was -7.65% (active) in the assay on NCI-H522 lung; -7.8% (active) in the assay on A549/ATCC NSCLC; -17.5% (active) in the assay with 786-0 renal; -20.4% (active) in the assay on COLO 205 colon; 4.97% (active) in the assay with DU-145 prostate; 88.4% with K-562 leukemia. Besides, the growth in the assay on MALME-3M melanoma is -62.6% (active); in the assay with MDA-MB-231 breast, 10.3%; in the assay on RXF 393 renal, -70.3% (active); in the assay with SF-268 CNS, 0.784% (active); in the assay with SF-295 CNS, -4.83% (active); in the assay on SF-539 CNS, -35.3% (active). The values for the growth in the assay with UACC-257 melanoma and in the assay with M14 melanoma were -24.3% (active) and 26.8%, respectively.
Turning to `COC(=O)[C@H](Cc1ccccc1)NC(=O)c1csc([C@@H](C[C@H](C(C)C)N(C)C(=O)[C@@H](NC(=O)[C@H]2CCCN2C)C2CC2)OC(C)=O)n1`, the growth in the assay with NCI-H23 lung was 35.9%; in the assay with NCI-H226 lung, 58%; in the assay on NCI-H322M lung, 50.3%; with HOP-62 NSCLC, 34.9%; with NCI-H460 lung, 4.53% (active); in the assay with HOP-92 NSCLC, 8.6% (active). Also, the growth is 0.953% (active) with NCI-H522 lung; 23.2% in the assay on A549/ATCC NSCLC; 31.6% in the assay with 786-0 renal; -26.7% (active) in the assay with COLO 205 colon; 7.69% (active) in the assay with DU-145 prostate; 1.55% (active) with K-562 leukemia. Besides, the growth was 62.9% with MALME-3M melanoma; 6.1% (active) in the assay on MDA-MB-231 breast; 23.3% in the assay on RXF 393 renal; 24.4% in the assay on SF-268 CNS; -4.82% (active) in the assay with SF-295 CNS; -24.9% (active) in the assay on SF-539 CNS. For the same compound, the growth in the assay on UACC-257 melanoma is 61.9%; in the assay with M14 melanoma, 1.22% (active).
Turning to `COc1ccc2c(c1)c(-c1nc(-c3c[nH]c4ncccc34)cs1)cn2CCCCN1CCCCC1`, the growth in the assay on NCI-H23 lung is 1.32% (active); in the assay with NCI-H226 lung, 39.6%; in the assay with NCI-H322M lung, -20.2% (active); in the assay on HOP-62 NSCLC, -75.5% (active); in the assay with NCI-H460 lung, -69.8% (active); with HOP-92 NSCLC, 20.5%. The growth in the assay on NCI-H522 lung was -68.8% (active); in the assay on A549/ATCC NSCLC, -65.9% (active); in the assay on 786-0 renal, -90% (active); with COLO 205 colon, -76.2% (active); in the assay with DU-145 prostate it was -14.6% (active); with K-562 leukemia, -73.7% (active). For the same compound, the growth is -76.1% (active) with MALME-3M melanoma; -75.9% (active) in the assay with MDA-MB-231 breast; -85.8% (active) in the assay on RXF 393 renal; -50.9% (active) in the assay on SF-268 CNS; -64.9% (active) in the assay with SF-295 CNS; -80.9% (active) with SF-539 CNS. Further, the growth in the assay with UACC-257 melanoma is -82.3% (active); with M14 melanoma it was -88% (active).
